Measurements taken from the supplement of paper PMC10981050.
Structures can show the parent of a compound that is named as a salt.

test system: MOLM14; assay: cell viability relative to vehicle control; higher = less cytotoxic; details: 10 µM; SRSF2 genotype: SRSF2 P95H/wt
Procedure, shortened: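 Each screen used CRISPR-edited mutant and wild-type clones from four leukaemia lines. Compounds were acoustically dispensed at a single 10 µM dose, and CellTiter-Glo luminescence was read after 48 h with the supernatant first removed. Viability was analysed in Genedata Screener and given as percent of the on-plate vehicle control.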

SMILES	cell viability [%]
CCN(Cc1ccncc1)C(=O)C(CO)c1ccccc1 (centres undefined) [Tropicamide]	97.7
CN(C)C1CCN(C(=O)c2ccc(NC(=O)Nc3ccc(-c4nc(N5CCOCC5)nc(N5CCOCC5)n4)cc3)cc2)CC1	22.1
COc1cc2nc(N3CCN(C(=O)c4ccco4)CC3)nc(N)c2cc1OC [Prazosin HCl]	101
O=C(c1cccc(Br)c1)N1CCC(N2CCCC2)CC1	105
CC(=O)Oc1ccc2c(c1)Oc1cc(OC(C)=O)ccc1C21OC(=O)c2cc(C(=O)ON3C(=O)CCC3=O)ccc21.CC(=O)Oc1ccc2c(c1)Oc1cc(OC(C)=O)ccc1C21OC(=O)c2ccc(C(=O)ON3C(=O)CCC3=O)cc21	92.8
CC1(C)S[C@@H]2[C@H](NC(=O)Cc3ccccc3)C(=O)N2[C@H]1C(=O)O [Penicillin G Sodium]	96.9
CCOc1cc2ncc(C#N)c(Nc3ccc(F)c(Cl)c3)c2cc1NC(=O)/C=C/CN(C)C [Pelitinib (EKB-569)]	0.45
CC(C)=CCC[C@](C)(O[C@@H]1O[C@H](CO)[C@@H](O)[C@H](O)[C@H]1O)[C@H]1CC[C@]2(C)[C@@H]1[C@H](O)C[C@@H]1[C@@]3(C)CC[C@H](O)C(C)(C)[C@@H]3[C@@H](O[C@@H]3O[C@H](CO)[C@@H](O)[C@H](O)[C@H]3O[C@@H]3O[C@@H](C)[C@H](O)[C@@H](O)[C@H]3O)C[C@]12C [Ginsenoside Re]	101
C[C@H](CCC(=O)O)[C@H]1CC[C@H]2[C@@H]3[C@@H](O)C[C@@H]4C[C@H](O)CC[C@]4(C)[C@H]3CC[C@]12C [Ursodiol (Actigal Urso)]	99.4
